The test system of assay [1] is PRMT1 (protein arginine N-methyltransferase 1). The assay is described as follows: PRMT1 binders on small-molecule microarrays, primary screen, biochemical, small-molecule microarray, 635 nm fluorescence (AID 1088).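 Also: binding of Prmt1 protein to compounds spotted on small-molecule microarray slides.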 Particulars: small-molecule microarray binding, higher = more signal.
A short description of assay [2]: yeast growth modulation, basal conditions, primary screen, YJM789 clinical isolate, OD600, 24 h (AID 1089).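 Also: growth of clinical yeast isolate S. cerevisiae YJM 789 seeded 1000 cells per well; test concentration not given here.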 The settings on record: S. cerevisiae YJM789 growth, higher = more signal, called active from +8 up or from −8 down.
Assay [3] can be described thus: fission yeast growth modulation, primary screen, strain 972, OD600, 24 h, no modulator (AID 1090).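 Also: basal condition with compound alone and no growth modifier present; test concentration not given here.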 Particulars: S. pombe 972 growth, higher = more signal, called active from +8 up or from −8 down.
The nature of assay [4]: S. cerevisiae growth modulation with rapamycin, primary screen, strain BY4716, OD600, 96 h (AID 1091). Also: test concentration not given here. Particulars: higher = more signal, called active from +8 up or from −8 down.
For assay [5], the target named is Torsin-1A-interacting protein 2 (Homo sapiens) (UniProt Q8NFQ8). The assay can be described thus: LULL1 binders on small-molecule microarray, primary screen, cell lysate, human LULL1 lysate, 635/667 nm fluorescence (AID 1092).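 Also: probe is lysate of COS7 cells overexpressing human LULL1; score merges per-feature 667 nm fluorescence with signal-to-noise.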 The settings on record: hLULL1 lysate binding, 635 nm fluorescence, higher = more signal.
Chain of Torsin-1A-interacting protein 2 (Homo sapiens) (Q8NFQ8 whole entry, looked up): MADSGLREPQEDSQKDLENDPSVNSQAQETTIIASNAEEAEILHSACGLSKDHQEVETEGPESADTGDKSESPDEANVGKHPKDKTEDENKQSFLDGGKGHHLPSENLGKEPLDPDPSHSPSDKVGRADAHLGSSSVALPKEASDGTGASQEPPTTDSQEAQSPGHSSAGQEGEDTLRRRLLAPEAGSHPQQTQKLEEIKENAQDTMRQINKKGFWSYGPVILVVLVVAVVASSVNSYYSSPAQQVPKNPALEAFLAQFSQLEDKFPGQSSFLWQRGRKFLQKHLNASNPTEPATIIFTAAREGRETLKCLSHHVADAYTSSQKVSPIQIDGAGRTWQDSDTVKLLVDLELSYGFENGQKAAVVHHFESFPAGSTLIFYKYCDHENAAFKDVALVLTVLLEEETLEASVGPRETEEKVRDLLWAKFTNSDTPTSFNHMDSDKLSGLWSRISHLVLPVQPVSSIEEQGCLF
Assay [6] is described as follows: E. coli growth modulation, two-sided OD650, primary screen, E. coli filamentation project, strain DRC41, 24 h (AID 1093).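 Also: MC1000 strain lacking acrAB efflux and sulA so SOS filamentation is blocked; test concentration not given here.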 The settings on record: OD650, 24 h, higher = more signal, called active from +8 up or from −8 down.
Assay [7] is described as follows: small-molecule microarray binders of probe aLefty2, primary screen, biochemical, biotinylated probe, 635/667 nm fluorescence (AID 1094).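 Also: score merges spot fluorescence near 667 nm with spot signal-to-noise ratio.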 The settings on record: higher = more signal.
Assay [8] deals with Noggin (protein binding on small-molecule microarray). The assay can be described thus: Noggin binders on small-molecule microarray, primary screen, biochemical, 635/667 nm fluorescence (AID 1095).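 Also: score merges 667 nm feature fluorescence with signal to noise over triplicate slides.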 The settings on record: 635 nm fluorescence, higher = more signal.
Assay [9] addresses Neurogenic locus notch homolog protein 3 (Homo sapiens) (UniProt Q9UM47). The assay can be described thus: NOTCH3 binders on small-molecule microarray, primary screen, biochemical, 635/667 nm fluorescence (AID 1096). The settings on record: NOTCH3 binding, 635 nm fluorescence, higher = more signal.
The nature of assay [10]: small-molecule microarray binders of probe aEGFR, primary screen, biochemical, biotinylated probe, 635/667 nm fluorescence (AID 1097).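 Also: probe is a biotinylated anti-EGFR antibody binding compounds printed on slides; score combines fluorescence near 667 nm and signal to noise of each spot.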 The settings on record: higher = more signal.
Assay [11] deals with Plasmodium falciparum Sir2 (PF13_0152, Sir2A). The assay can be described thus: pfSir2 binders on small-molecule microarrays, primary screen, biochemical, small-molecule microarray, 635 nm fluorescence (AID 1098).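 Also: score merges spot fluorescence intensity with its signal-to-noise ratio.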 The settings on record: small-molecule microarray binding, fluorescence 635 nm; higher = more signal.
Assay [12] is described as follows: small-molecule microarray binders of probe aDKK1, primary screen, biochemical, biotinylated probe, 635/667 nm fluorescence (AID 1099).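 Also: score merges 667nm spot fluorescence with signal to noise across triplicate slides; reference of the scale not given here.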 Particulars: higher = more signal.
The nature of assay [13]: small-molecule microarray binders of probe aCHRDL2, primary screen, biochemical, biotinylated probe, 635/667 nm fluorescence (AID 1100). Particulars: higher = more signal.
Assay [14] is described as follows: splicing luciferase reporter signal modulators, primary screen, spliceosome inhibition project, cell-based, HEK293, splice +/- reporter (AID 1101).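 Also: HEK293 cells carrying a splicing-competent luciferase reporter gene; test concentration not given here.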 The settings on record: luminescence, 24 h, higher = more signal, called active from +8 up or from −8 down. Background: In a reporter assay the amount or activity of a reporter protein is the signal.
For assay [15], the target named is Fibroblast growth factor 10 (Homo sapiens) (UniProt O15520). The assay is described as follows: FGF10 binders on small-molecule microarrays, primary screen, biochemical, small-molecule microarray, 635 nm fluorescence (AID 1102). Particulars: FGF10 binding, fluorescence 635 nm, higher = more signal.
Chain of Fibroblast growth factor 10 (Homo sapiens) (O15520 whole entry, looked up): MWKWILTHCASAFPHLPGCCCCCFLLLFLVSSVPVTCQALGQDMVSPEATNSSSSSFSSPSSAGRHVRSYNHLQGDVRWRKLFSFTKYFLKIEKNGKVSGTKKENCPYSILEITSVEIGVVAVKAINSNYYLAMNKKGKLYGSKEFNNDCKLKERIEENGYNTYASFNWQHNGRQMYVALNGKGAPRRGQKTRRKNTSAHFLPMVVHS
In assay [16] the test system is glycogen synthase kinase-3 (GSK3A per assay name; protocol says GSK3B). The assay can be described thus: GSK3 binders on small-molecule microarrays, primary screen, biochemical, small-molecule microarray, 635 nm fluorescence, GSK3A (AID 1103). Also: the record names both GSK3A and GSK3B. Particulars: small-molecule microarray binding, fluorescence 635 nm; higher = more signal.
In assay [17] the target is Epidermal growth factor receptor (Homo sapiens) (UniProt P00533). The assay can be described thus: EGFR binders on small-molecule microarrays, primary screen, biochemical, small-molecule microarray, 635 nm fluorescence (AID 1104).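 Also: score merges 667 nm emission intensity with spot signal to noise over triplicate slides.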 Particulars: EGFR binding, higher = more signal.
Chain of Epidermal growth factor receptor (Homo sapiens) (P00533 whole entry, looked up): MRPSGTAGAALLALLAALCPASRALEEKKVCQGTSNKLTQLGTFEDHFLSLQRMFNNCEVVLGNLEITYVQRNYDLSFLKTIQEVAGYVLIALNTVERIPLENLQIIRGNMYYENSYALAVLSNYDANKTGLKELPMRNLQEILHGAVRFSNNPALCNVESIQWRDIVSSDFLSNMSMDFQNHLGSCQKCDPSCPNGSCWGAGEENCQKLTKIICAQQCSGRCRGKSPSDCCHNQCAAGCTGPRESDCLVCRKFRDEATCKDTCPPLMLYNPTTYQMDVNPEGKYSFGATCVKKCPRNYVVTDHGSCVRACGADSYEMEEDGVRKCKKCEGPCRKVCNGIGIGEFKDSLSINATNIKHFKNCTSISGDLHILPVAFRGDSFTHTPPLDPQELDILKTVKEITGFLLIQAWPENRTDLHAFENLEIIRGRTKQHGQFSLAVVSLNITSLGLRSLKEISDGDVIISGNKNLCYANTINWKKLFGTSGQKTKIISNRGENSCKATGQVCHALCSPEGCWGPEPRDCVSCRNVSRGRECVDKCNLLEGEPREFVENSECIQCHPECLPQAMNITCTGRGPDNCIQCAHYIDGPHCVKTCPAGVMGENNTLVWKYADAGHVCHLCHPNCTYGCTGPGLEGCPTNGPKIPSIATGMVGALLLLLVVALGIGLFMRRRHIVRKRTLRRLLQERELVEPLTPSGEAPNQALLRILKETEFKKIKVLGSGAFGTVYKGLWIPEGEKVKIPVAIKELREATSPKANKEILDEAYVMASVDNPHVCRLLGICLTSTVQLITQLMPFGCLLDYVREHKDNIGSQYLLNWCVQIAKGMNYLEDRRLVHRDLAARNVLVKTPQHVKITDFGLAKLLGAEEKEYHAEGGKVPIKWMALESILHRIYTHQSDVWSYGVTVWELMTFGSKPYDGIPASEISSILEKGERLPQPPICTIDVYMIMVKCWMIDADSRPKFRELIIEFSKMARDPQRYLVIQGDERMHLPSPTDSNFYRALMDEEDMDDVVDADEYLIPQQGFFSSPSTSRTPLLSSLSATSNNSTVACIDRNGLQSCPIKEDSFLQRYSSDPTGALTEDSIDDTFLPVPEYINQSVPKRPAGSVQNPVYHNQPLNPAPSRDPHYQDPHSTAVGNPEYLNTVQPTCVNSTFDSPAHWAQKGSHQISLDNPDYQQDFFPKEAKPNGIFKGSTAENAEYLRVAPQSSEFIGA
For assay [18], the target named is Follistatin-related protein 3 (Homo sapiens) (UniProt O95633). The assay can be described thus: FSTL3 binders on small-molecule microarrays, primary screen, biochemical, small-molecule microarray, 635 nm fluorescence (AID 1105).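 Also: score merges emission near 667 nm and signal to noise per printed spot across three slides.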 The settings on record: FSTL3 binding, higher = more signal.
Chain of Follistatin-related protein 3 (Homo sapiens) (O95633 whole entry, looked up): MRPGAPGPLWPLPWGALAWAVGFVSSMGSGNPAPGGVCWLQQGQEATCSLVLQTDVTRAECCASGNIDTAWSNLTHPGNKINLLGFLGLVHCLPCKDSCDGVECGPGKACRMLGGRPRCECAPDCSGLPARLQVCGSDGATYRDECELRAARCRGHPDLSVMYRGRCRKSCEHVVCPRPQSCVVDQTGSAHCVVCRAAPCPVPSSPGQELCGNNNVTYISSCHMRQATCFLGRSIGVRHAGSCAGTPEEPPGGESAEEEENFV
Assay [19] concerns the target Dickkopf-related protein 1 (Homo sapiens) (UniProt O94907). The assay can be described thus: DKK1 binders on small-molecule microarrays, primary screen, biochemical, small-molecule microarray, 635 nm fluorescence scan (AID 1106).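 Also: score merges emission near 667 nm with signal to noise over three replicate slides.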 Particulars: DKK1 binding, higher = more signal.
For assay [20], the system named is Inhibin beta A chain (activin A). The assay can be described thus: INHBA (activin A) binders on microarrays, primary screen, biochemical, small-molecule microarray, 635 nm fluorescence scan (AID 1107).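 Also: mouse activin A protein probed at 4.33 µg/mL on printed slides; score merges bound-protein fluorescence near 667 nm with spot signal-to-noise.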 The settings on record: small-molecule microarray binding, higher = more signal.

Molecules are shown by their SMILES. The source made the active and inactive calls.

Chain of Dickkopf-related protein 1 (Homo sapiens) (O94907 whole entry, looked up): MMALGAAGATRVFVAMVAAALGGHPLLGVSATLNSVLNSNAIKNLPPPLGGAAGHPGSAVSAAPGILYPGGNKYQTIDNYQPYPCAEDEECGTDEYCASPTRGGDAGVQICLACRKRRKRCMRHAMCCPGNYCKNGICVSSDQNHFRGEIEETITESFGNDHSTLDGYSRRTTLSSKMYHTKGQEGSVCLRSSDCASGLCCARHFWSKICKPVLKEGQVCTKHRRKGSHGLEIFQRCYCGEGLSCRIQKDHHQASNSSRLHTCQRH
Chain of Neurogenic locus notch homolog protein 3 (Homo sapiens) (Q9UM47 whole entry, looked up): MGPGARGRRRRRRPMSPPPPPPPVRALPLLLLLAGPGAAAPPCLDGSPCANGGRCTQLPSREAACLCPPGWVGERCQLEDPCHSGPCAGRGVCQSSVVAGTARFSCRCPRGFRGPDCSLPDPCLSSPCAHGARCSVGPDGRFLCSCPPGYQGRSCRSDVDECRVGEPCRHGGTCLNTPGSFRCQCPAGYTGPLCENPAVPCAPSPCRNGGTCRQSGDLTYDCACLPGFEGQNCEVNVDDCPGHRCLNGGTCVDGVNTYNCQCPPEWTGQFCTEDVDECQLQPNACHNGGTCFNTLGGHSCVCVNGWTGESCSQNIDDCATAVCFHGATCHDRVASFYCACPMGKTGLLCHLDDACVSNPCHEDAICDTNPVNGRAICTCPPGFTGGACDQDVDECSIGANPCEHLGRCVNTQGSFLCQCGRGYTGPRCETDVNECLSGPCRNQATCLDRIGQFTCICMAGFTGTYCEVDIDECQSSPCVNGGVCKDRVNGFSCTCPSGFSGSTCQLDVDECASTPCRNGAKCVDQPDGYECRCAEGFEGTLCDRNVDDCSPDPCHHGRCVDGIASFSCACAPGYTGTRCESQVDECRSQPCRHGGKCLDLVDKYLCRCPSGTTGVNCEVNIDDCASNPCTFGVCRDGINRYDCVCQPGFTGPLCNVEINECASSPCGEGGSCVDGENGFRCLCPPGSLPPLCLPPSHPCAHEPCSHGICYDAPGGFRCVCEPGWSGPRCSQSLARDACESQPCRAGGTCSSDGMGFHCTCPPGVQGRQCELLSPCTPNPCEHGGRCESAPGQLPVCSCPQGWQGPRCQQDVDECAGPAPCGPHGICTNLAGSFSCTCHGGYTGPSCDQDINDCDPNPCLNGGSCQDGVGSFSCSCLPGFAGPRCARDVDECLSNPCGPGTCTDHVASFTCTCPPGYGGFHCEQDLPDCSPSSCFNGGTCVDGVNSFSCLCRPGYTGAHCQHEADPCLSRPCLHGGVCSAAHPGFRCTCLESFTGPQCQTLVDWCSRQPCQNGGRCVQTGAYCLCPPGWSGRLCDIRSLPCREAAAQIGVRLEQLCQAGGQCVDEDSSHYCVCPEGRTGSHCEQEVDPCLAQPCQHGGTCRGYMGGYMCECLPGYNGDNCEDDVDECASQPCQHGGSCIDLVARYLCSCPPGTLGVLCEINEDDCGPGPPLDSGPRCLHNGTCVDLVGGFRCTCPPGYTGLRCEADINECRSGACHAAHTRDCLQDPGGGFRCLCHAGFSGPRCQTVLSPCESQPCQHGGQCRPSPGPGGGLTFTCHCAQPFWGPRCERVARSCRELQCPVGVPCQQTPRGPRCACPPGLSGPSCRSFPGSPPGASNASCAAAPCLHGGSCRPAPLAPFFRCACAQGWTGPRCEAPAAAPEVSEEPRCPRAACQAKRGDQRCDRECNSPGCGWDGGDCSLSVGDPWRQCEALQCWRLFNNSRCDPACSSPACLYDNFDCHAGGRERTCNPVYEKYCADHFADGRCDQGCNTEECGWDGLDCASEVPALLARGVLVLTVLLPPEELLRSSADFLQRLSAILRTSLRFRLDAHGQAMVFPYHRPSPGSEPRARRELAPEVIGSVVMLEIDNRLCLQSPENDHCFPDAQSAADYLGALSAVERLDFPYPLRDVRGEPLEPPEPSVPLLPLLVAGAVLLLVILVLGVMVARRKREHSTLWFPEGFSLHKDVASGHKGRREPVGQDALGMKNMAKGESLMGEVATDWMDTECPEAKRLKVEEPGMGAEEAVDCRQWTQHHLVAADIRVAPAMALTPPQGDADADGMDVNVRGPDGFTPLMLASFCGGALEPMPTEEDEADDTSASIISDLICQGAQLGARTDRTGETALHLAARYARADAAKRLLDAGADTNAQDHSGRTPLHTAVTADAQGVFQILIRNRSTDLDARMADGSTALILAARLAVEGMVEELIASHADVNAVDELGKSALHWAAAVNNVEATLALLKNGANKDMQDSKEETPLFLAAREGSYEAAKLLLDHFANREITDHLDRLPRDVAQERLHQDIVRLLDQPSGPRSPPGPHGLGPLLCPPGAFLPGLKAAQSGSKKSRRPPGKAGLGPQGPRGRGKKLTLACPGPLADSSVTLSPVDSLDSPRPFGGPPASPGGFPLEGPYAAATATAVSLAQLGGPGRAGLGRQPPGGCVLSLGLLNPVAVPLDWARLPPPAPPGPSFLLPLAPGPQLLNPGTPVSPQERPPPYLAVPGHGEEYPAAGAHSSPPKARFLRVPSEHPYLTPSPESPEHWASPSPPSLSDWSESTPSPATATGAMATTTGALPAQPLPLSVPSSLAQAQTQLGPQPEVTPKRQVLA

Regarding `COCCOC(=O)N1C(=O)[C@@]2(c3cc(C#CC4(O)CCCCCC4)ccc31)[C@H](c1ccc(O)cc1)N1[C@H](c3ccccc3)[C@H](c3ccccc3)OC(=O)[C@H]1[C@@H]2C(=O)NC[C@H](O)c1ccccc1`, the composite z-score in [1] was 1.55; in assay [5], 1.18; in assay [7], 0.332; in [8], 1.78; in assay [9], 1.06; in assay [10] it was 0.22. Also, the composite z-score in [11] turned out to be 0.355; in assay [12], 0.655; in assay [13] it was 0.692; in assay [15], 1.12; in [16] it was 1.29; in assay [17] it was 0.783. In addition, the composite z-score in assay [18] is 0.936; in assay [19] it was 1.08; in [20], -0.237. Further, the z-score in [2] is 0.0316 (inactive); in assay [3], -0.312 (inactive); in assay [4], 0.939 (inactive); in [6], -0.639 (inactive); in assay [14], 0.355 (inactive).

In the case of `C[N+](C)(C)CCCCCCNC(=O)[C@H]1C[C@H]2C(=O)N[C@@H](Cc3ccccc3)C(=O)N2[C@H]1c1ccc(O)cc1`, the composite z-score in [1] is 1.53; in assay [5], 2.56; in assay [7] it was -0.0769; in assay [8] it was 1.18; in assay [9], 0.98; in [10], -0.136. For the same molecule, the composite z-score in [11] is 1.27; in assay [12] it was -0.265; in assay [13], -0.534; in assay [15] it was 0.98; in assay [16] it was 0.637; in assay [17] it was 0.192. Besides, the composite z-score came to 0.894 in assay [18], 0.834 in [19] and 0.445 in [20]. Moreover, the z-score was -0.327 (inactive) in [2]; 0.162 (inactive) in assay [3]; 0.0818 (inactive) in [4]; 0.441 (inactive) in assay [6]; -0.0288 (inactive) in assay [14].

Turning to `O=C1NC(=O)C2C1C=CC(C(O)c1ccco1)N2Nc1ccccn1` (stereo not given), the composite z-score is 0.184 in assay [1]; 0.147 in assay [5]; -0.121 in assay [7]; -0.119 in assay [8]; -0.509 in assay [9]; -0.0259 in assay [10]. Further, the composite z-score in [11] is 0.76; in assay [12], -0.0191; in assay [13], 0.0668; in [15], 0.32; in assay [16], 0.03; in [17], 0.217. Besides, the composite z-score was -0.374 in assay [18], -0.172 in [19] and 1.01 in [20]. For the same molecule, the z-score is 0.493 (inactive) in assay [2]; 0.652 (inactive) in assay [3]; 0.637 (inactive) in assay [4]; -0.87 (inactive) in assay [6]; 1.69 (inactive) in assay [14].

As for `O=C1OCC=C[C@H]2OC34C=CCN(c5ccc(Cl)cc5)C(=O)[C@H]3N(CCO)C(=O)[C@@H]4[C@@H]12` (stereo not given in full), the composite z-score in assay [1] was 0.197; in [5], 2.87; in assay [7], -0.286; in assay [8] it was -2.04; in [9] it was -0.368; in assay [10], -0.321. The composite z-score in assay [11] is 0.201; in assay [12] it was -0.521; in assay [13] it was 0.777; in assay [15] it was -0.25; in assay [16] it was -0.747; in assay [17] it was -0.962. Further, the composite z-score in assay [18] was -1.68; in assay [19], -1.71; in assay [20], -0.303. For the same molecule, the z-score in assay [2] was -0.23 (inactive); in assay [3], -0.846 (inactive); in assay [4], 0.0595 (inactive); in assay [6] it was -0.297 (inactive); in assay [14] it was 0.169 (inactive).

With `COc1ccc(CN(C2=CC[C@@]3(C(N)=O)C(=O)C(Cl)=C(Cl)C(=O)[C@@]3(C#N)C2)S(=O)(=O)c2ccc(Br)cc2)cc1`, the composite z-score is -0.196 in [1]; 3.31 in assay [5]; 0.0496 in [7]; -0.0701 in [8]; -0.366 in assay [9]; -0.111 in assay [10]. Moreover, the composite z-score in assay [11] was -0.201; in assay [12], 0.661; in assay [13] it was 0.84; in assay [15], 0.0024; in [16] it was -0.139; in [17] it was -0.733. In addition, the composite z-score is -0.0224 in assay [18], -1.28 in assay [19] and 1.03 in assay [20]. The z-score in [2] was -1.62 (inactive); in assay [3], -2.63 (inactive); in assay [4] it was -0.266 (inactive); in assay [6] it was 1.29 (inactive); in [14], -2.69 (inactive).

Source of the values: PubChem BioAssay.
